The supplement of paper PMC12340641
Where a name gives a salt, the structure may show the parent alone.

System: HEK293FT dCK*-only
Assay: relative growth in counter assay (no AraC = 100%, AraC + DMSO = 0%); higher = more growth rescue independent of IKZF1
Settings: compound concentration: 5 uM; AraC concentration: 0.3 uM; overnight pretreatment + 4 days AraC
In short: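 In 384-well plates, 300 HEK293FT cells per well expressing an engineered kinase construct alone got 5 μM compound 2 h after seeding. After overnight at 37 °C, 0.3 μM nucleoside suicide substrate plus medium was applied for 4 days. Counting of Hoechst 33342-stained nuclei by imaging on day 5 was normalised per plate, with 100% for no-substrate wells and 0% for substrate plus vehicle.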

In order of rising “relative growth in counter assay” value:
1. C[n+]1c2cc(N)ccc2cc2ccc(N)cc21.Nc1ccc2cc3ccc(N)cc3nc2c1 [Acriflavine hydrochloride]  -35.7%
2. CC1(C)C(=O)N=C2C1=C(O)C(=O)c1ccccc12  -34.8%
3. C/C(=N\NC(=S)N1CCC1)c1ccccn1  -34.6%
4. C=CCNc1c(O)cc2c(O)c1C[C@@H](C)C[C@H](OC)[C@H](O)[C@@H](C)/C=C(\C)[C@H](OC(N)=O)[C@@H](OC)/C=C\C=C(/C)C(=O)N2 [Retaspimycin (Hydrochloride)]  -34.5%
5. COc1cc([C@@H]2c3cc4c(cc3[C@@H](O[C@@H]3O[C@@H]5CO[C@@H](C)O[C@H]5[C@H](O)[C@H]3O)[C@H]3COC(=O)[C@H]23)OCO4)cc(OC)c1OP(=O)(O)O [Etoposide phosphate]  -33.9%
6. CC(C)n1nc(-c2ccc3oc(N)nc3c2)c2c(N)ncnc21  -33.3%
7. COc1ccc(C2CC(c3c(O)cc(C)oc3=O)=NCCS2)c(OC)c1 (stereo not drawn)  -32.5%
8. O=c1c(-c2ccccc2)c1-c1ccccc1 [diphencyprone]  -31.8%
9. COc1cc(/C=C2\CCC/C(=C\c3ccc(O)c(OC)c3)C2=O)ccc1O [cyclovalone]  -31.6%
10. O=C(CCCCCCC(O)=NO)Nc1ccccc1 [Vorinostat]  -31.4%
11. C[C@H]1[C@H](OC(=O)CCC(=O)O)O[C@@H]2O[C@@]3(C)CC[C@H]4[C@H](C)CC[C@@H]1[C@@]24OO3  -30%
12. COc1ccc2nc3cc(Cl)ccc3c(Nc3cc(CN4CCCC4)c(O)c(CN4CCCC4)c3)c2n1  -29.1%
13. CCN1CCN(Cc2ccc(-c3cc4c(N[C@H](C)c5ccccc5)ncnc4[nH]3)cc2)CC1  -18.1%
14. O=[N+]([O-])c1ccc(O)c2ncccc12  -14.6%
15. COC(=O)Nc1nc2ccc(S(=O)c3ccccc3)cc2[nH]1 (stereo not drawn)  -12.6%
16. CC1(S(=O)(=O)[O-])CC(=O)c2ccccc2C1=O (stereo not drawn) [menadione-bisulfite]  -12.2%
17. OC(c1cc(C(F)(F)F)nc2c(C(F)(F)F)cccc12)C1CCCCN1 (stereo not drawn)  -10.6%
18. CCn1c(=O)[nH]c2ccccc21  -8.57%
19. Cc1cccc(CCN2CCC(C(=O)c3ccc(NS(C)(=O)=O)cc3)CC2)n1  -7.85%
20. CCCCCCCCCCC(CO)CCCCCCCC (stereo not drawn) [2-Octyldodecan-1-ol]  -4.55%
21. O=C1c2ccccc2C(Cc2ccncc2)(Cc2ccncc2)c2ccccc21  -4.37%
22. COCCOC(=O)C1=C(C)NC(C)=C(C(=O)OC/C=C/c2ccccc2)C1c1cccc([N+](=O)[O-])c1 (stereo not drawn) [cilnidipine]  -4.05%
23. Clc1cccc(Cl)c1CSc1nnc(-c2cnccn2)s1 [yoda-1]  -3.89%
24. CNCC(O)c1ccc(O)c(O)c1 (racemic) [DL-Adrenaline]  -3.86%
25. CCC(=N\O)/C(C)=C/c1ccc(F)cc1  -3.61%
26. CCCNC(=O)NS(=O)(=O)c1ccc(Cl)cc1  -2.41%
27. CC(NCCC(c1ccccc1)c1ccccc1)c1ccccc1 (stereo not drawn) [fendiline]  -1.99%
28. CCOC(=O)C1=C(C)NC(C)=C(C(=O)OC)C1c1cccc([N+](=O)[O-])c1 (stereo not drawn)  -1.02%
29. CC[C@H](CO)Nc1nc(Nc2cccc(-c3ccccn3)c2)c2ncn(C(C)C)c2n1  -0.26%
30. c1ccc(C2(c3ccccc3)CC2=C2NCCN2)cc1 [cibenzoline]  0.23%
31. CC(CN(C)C)CN1c2ccccc2Sc2ccccc21 (stereo not drawn)  1.07%
32. Cc1ccnc(NS(=O)(=O)c2ccc(N)cc2)n1  1.25%
33. O=C1C=Cc2cc(Br)ccc2C1=O [bonaphthone]  1.29%
34. O=C(Nc1ccc(Cl)cc1)Nc1ccc(Cl)c(Cl)c1 [Triclocarban]  3.72%
35. Oc1ccc(/C=C/c2cc(O)cc(O)c2)cc1 [Resveratrol]  5.43%
36. Cc1cc([C@H](C(=O)N2C[C@H](O)C[C@H]2C(=O)N[C@@H](CC(=O)N2CCC(C#Cc3ccc(C(=O)N[C@H]4C(C)(C)[C@H](Oc5ccc(C#N)c(Cl)c5)C4(C)C)cc3)CC2)c2ccccc2)C(C)C)on1  5.85%
37. O=C1[C@H]2CCCC[C@H]2C(=O)N1CCCCN1CCN(c2nsc3ccccc23)CC1 [Perospirone]  19.5%
38. CCC1/C=C(\C)CC(C)CC(OC)C2OC(O)(C(=O)C(=O)N3CCCCC3C(=O)OC(/C(C)=C/C3CCC(O)C(OC)C3)C(C)C(O)CC1=O)C(C)CC2OC (stereo not drawn) [Ascomycin (FK520)]  22.2%
